Laboratory results published in PubChem BioAssay (NCATS).
Records with an inconclusive call do not appear. Activity calls are given as the source filed them. Unless noted, calls follow the shape of the dose curve; as a rule, active = well fitted curve in the direction sought with a large enough effect; inconclusive = small, poorly fitted or top-dose-only effect, or another doubt; inactive = no such curve, though single readings can be large; an effect the other way counts as inactive or inconclusive. Where a SMILES comes first, the peptide text is derived from it. [ ]: non-standard residue; d: D form.

Tests used:
[1] = qHTS to identify inhibitors of the type 1 interferon - major histocompatibility complex class I in skeletal muscle: primary screen against the NCATS Mechanism Interrogation Plate v5.0 (MIPE) Libary (AID 1347411); also: nearly all actives have a fitted effect of over 65% in size;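 as to activity change, negative = inhibition: plate controls were vehicle for no effect and reference inhibitor for full effect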
How it was run: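 Luminescence from HiBiT-tagged endogenous HLA-B*08:01 served as the MHC class I read-out. CRISPR-engineered C25cl48 human myoblasts received 4.0 ng/ml IFN-beta plus compound for 24 hrs, with an 11-point, 1:3 series topping at 46 uM final.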

[2] = Primary qHTS for inhibitors of nuclear receptor binding SET domain protein 2 (NSD2) in an isogenic RCH-ACV NSD2 p.E1099K mutant (9B) (AID 1645876); also: nearly all actives have a fitted effect of over 70% in size; as to activity change, negative = viability loss: % is scaled to controls: 0 for no effect and ±100 for the full control effect
[3] = Primary qHTS for inhibitors of nuclear receptor binding SET domain protein 2 (NSD2) in an RCH-ACV wild type WT cells (2C) (AID 1645877); also: nearly all actives have a fitted effect of over 70% in size; as to activity change, negative = cell killing: % is scaled to controls: 0 for no effect and ±100 for the full control effect
[4] = target: Glutathione peroxidase 1 (Homo sapiens) (UniProt P07203); test: Primary qHTS Assay for Inhibitors of Recombinant Selenoprotein Glutathione Peroxidase 1 (GPX1) (AID 1845191); also: nearly all actives have a fitted effect of over 65% in size
Sequence of Glutathione peroxidase 1 (Homo sapiens) (P07203 whole entry, looked up): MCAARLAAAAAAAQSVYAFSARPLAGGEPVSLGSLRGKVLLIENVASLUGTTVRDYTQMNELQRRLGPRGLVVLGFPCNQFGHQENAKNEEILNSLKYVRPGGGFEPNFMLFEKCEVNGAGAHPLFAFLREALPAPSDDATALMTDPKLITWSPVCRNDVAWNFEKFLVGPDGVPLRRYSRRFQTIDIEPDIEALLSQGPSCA
How it was run: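 GR-coupled assay: compounds preincubated 30 min at room temperature with GPX1, then reaction started with CHP; final 10 nM GPX1, 1 mM GSH, 0.5 mM CHP, 0.5 mM NADPH, 100 nM GR, 0.01% BSA, pH 7.5 Tris buffer. NADPH fluorescence (340/450 nm) read at 0 and 15 min.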

[5] = target: Phospholipid hydroperoxide glutathione peroxidase GPX4 (Homo sapiens) (UniProt P36969); test: Primary qHTS Assay for Inhibitors of Recombinant Selenoprotein Glutathione Peroxidase 4 (GPX4) (AID 1845192); details: outcome: dose series up to 50 µM unless noted; also: nearly all actives have a fitted effect of over 65% in size; as to activity change, negative = inhibition: series mostly up to about 50 µM; % is scaled to controls: 0 for no effect and ±100 for the full control effect
Sequence of Phospholipid hydroperoxide glutathione peroxidase GPX4 (Homo sapiens) (P36969 whole entry, looked up): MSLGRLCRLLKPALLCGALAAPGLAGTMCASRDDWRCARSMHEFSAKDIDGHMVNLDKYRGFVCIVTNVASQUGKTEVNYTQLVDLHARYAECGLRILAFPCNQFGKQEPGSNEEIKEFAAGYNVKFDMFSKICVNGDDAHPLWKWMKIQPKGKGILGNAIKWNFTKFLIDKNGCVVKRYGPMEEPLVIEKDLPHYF
How it was run: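 GR-coupled assay: recombinant GPX4 preincubated 30 min with compound at room temperature; final 200 nM GPX4, 1 mM GSH, 0.5 mM cumene hydroperoxide, 0.5 mM NADPH, 100 nM GR, 0.01% BSA, pH 7.5 Tris. NADPH fluorescence (340/450 nm) read at 0 and 15 min.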

[6] = qHTS drug screen for cell cycle checkpoint inhibitors in PARPi-resistant BRCA-mutant ovarian cancer cell lines. (AID 1963452; calls by dose curve); details: PEO1/OlaR viability, CellTiter-Glo luminescence, 96 h; for Z-AUC: stronger effect = lower value
How it was run: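 PEO1, PEO4 and PEO1/OlaR ovarian cancer cells, 600 per well, exposed 96 h at 37C to a dilution series. Viability read by CellTiter-Glo luminescence, normalized to DMSO and empty wells; activity summarized as Z-AUC.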

[7] = measured here: PEO1 parental Z-AUC
Potency is read from the fitted curve at half-maximal effect.

SMILES	Potency [1]	Potency [2]	Potency [3]	Potency [4]	Potency [5]	Z-AUC [6]	Z-AUC [6, 7]	Z-AUC ([6]; measured here: PEO4 Z-AUC)	activity change, negative = inhibition [1]	activity change, negative = viability loss [2]	activity change, negative = cell killing [3]	outcome [4]	outcome [5]	Potency [6]
C[C@@H]1C(=O)OC2[C@H](O)[C@]34[C@H]5C[C@@H](C(C)(C)C)[C@]36[C@@H](OC(=O)[C@@H]6O)O[C@@]4(C(=O)O5)[C@]21O (stereo partly specified)	inactive	inactive	inactive	inactive	inactive	1.19 (inactive)	0.871	0.917						
CC(C)(O)CNc1ncc(-c2ccnc(Nc3ccncc3)n2)c(CC2CC2)n1	16500 nM (active)	4170 nM (active)	3720 nM (active)	inactive	inactive	-0.109 (inactive)	-0.212	0.228						
COCCNc1cc(NC(=O)N2CCCc3cc(CN4CCN(C)CC4=O)c(C=O)nc32)ncc1C#N						0.715 (inactive)	0.498	0.787	-1.84% [at 8.44 µM] (inactive)	3.8% [at 9.23 µM] (inactive)	2.96% [at 9.23 µM] (inactive)	inactive [at 9.52 µM]	inactive [at 9.73 µM]	
C=CC(=O)N1CCC(C2CCNc3c(C(N)=O)c(-c4ccc(Oc5ccccc5)cc4)nn32)CC1 (stereo unspecified)	inactive	14800 nM (active)	6610 nM (active)	inactive	inactive	-0.181 (inactive)	-0.23	-0.000619						
C=CC(=O)N1CCC[C@H](n2c(=O)n(-c3ccc(Oc4ccccc4)cc3)c3c(N)ncnc32)C1	inactive	2090 nM (active)	2090 nM (active)	inactive	inactive	-0.0902 (inactive)	0.044	-0.151						
COc1ccc(Cl)cc1-c1cc(=O)[nH]c(=S)n1CC(N)=O	inactive	inactive	inactive	inactive	inactive	0.0644 (inactive)	0.00773	0.346						
Nc1nc(-c2nn(Cc3ccccc3F)c3ncccc23)ncc1C1CC1	inactive	1180 nM (active)	1180 nM (active)	inactive	inactive	1.67 (inactive)	0.865	1.09						
CN1C(=O)[C@@H](NC(=O)c2n[nH]c(Cc3ccccc3)n2)COc2ccccc21	inactive	inactive	inactive	inactive	inactive	-0.646 (inactive)	-0.812	-0.659						
CC1(N)CCN(c2cnc(-c3cccc(Cl)c3Cl)c(N)n2)CC1	inactive	inactive	inactive	inactive	inactive	-0.468 (inactive)	-0.626	-0.55						
C[C@@]1(c2ncncc2F)NC(=O)c2cc(-c3cn[nH]c3)ccc21	20800 nM (active)	14800 nM (active)	14800 nM (active)	inactive	inactive	-0.499 (inactive)	-0.528	-0.372						
Nc1nccc2c1ncn2[C@@H]1C=C(CO)[C@@H](O)[C@H]1O	inactive	209 nM (active)	148 nM (active)	inactive	inactive	-0.397 (inactive)	-0.938	-1.07						
CC(C)C[C@@H]1NC(=O)[C@@H](C(C)C)NC(=O)[C@@H]2CCCN2C(=O)[C@@H](CC(=O)O)NC(=O)[C@@H](Cc2c[nH]c3ccccc23)NC1=O (cyclo(L[dW][dD]P[dV]))	inactive	inactive	inactive	inactive	inactive	-0.319 (inactive)	0.0618	-0.23						
COc1ccc(C(=O)N2CCN(C(=O)/C=C/c3ccc(Br)cc3)CC2)cc1	inactive	inactive	inactive	inactive	inactive	1.19 (inactive)	1.01	1.05						
CC(C)n1ncnc1-c1cn2c(n1)-c1ccc(O[C@@H](C)C(N)=O)cc1OCC2	inactive	934 nM (active)	934 nM (active)	inactive	inactive	-1.61 (inactive)	-1.38	-1.69						
O=C(Nc1nccs1)C(c1cc(F)ccc1O)N1Cc2ccccc2C1=O (stereo unspecified)	inactive	inactive	inactive	inactive	inactive	-0.378 (inactive)	-0.736	-0.75						
C=C1C[C@@H]2CC[C@@]34C[C@H]5O[C@H]6[C@@H](O3)[C@H]3O[C@H](CC[C@@H]3O[C@H]6[C@H]5O4)CC(=O)C[C@@H]3[C@@H](OC)[C@@H](C[C@H](O)CN)O[C@H]3C[C@H]3O[C@@H](CC[C@@H]1O2)C[C@@H](C)C3=C		1.4 nM (active)	1.1 nM (active)	inactive	inactive		-3.01	-2.65	-7.19% [at 8.44 µM] (inactive)					8.9 nM (active)
CCOc1ccc(Cc2cc([C@@H]3O[C@H](CO)[C@@H](O)[C@H](O)[C@H]3O)ccc2Cl)cc1	inactive	inactive	inactive	inactive	inactive	1.26 (inactive)	1.31	1.52						
O=C(Nc1ccc(OC(F)(F)Cl)cc1)c1cnc(N2CC[C@@H](O)C2)c(-c2ccn[nH]2)c1	inactive	16600 nM (active)	14800 nM (active)	inactive	inactive	-1.46 (inactive)	-0.874	-0.386						
Nc1n[n+]([O-])c2ccccc2[n+]1[O-]	inactive	18600 nM (active)	10500 nM (active)	inactive	inactive	-0.469 (inactive)	-1.12	-1.08						

SMILES	Potency [1]	Potency [2]	Potency [3]	Potency [4]	Potency [5]	Z-AUC [6]	Z-AUC [6, 7]	Z-AUC ([6]; measured here: PEO4 Z-AUC)	activity change, negative = inhibition [1]	activity change, negative = viability loss [2]	activity change, negative = cell killing [3]	outcome [4]	outcome [5]	Potency [6]
CC(C)(C)c1[nH]cnc1/C=c1\[nH]c(=O)/c(=C/c2ccccc2)[nH]c1=O	inactive	118 nM (active)	118 nM (active)	inactive	inactive		-2.5	-2.52						174 nM (active)
Cc1nnn(C)c1-c1cnc2c3ccc(C(C)(C)O)cc3n([C@H](c3ccccc3)C3CCOCC3)c2c1	inactive	7.4 nM (active)	9.3 nM (active)	18300 nM (active)	16100 nM (active)		-1.84	-2.14						549 nM (active)
CN1CCCN(C(=O)c2cccc(-c3ccc(/C=C4/C(=O)Nc5ccc(Cl)cc54)o3)c2)CC1	8290 nM (active)	186 nM (active)	166 nM (active)	inactive	inactive	0.657 (inactive)	-0.436	-0.635						
CCOc1cc(/C=C2/C(=O)N(c3ccccc3)N=C2C)cc(Cl)c1OCC(=O)OC	inactive	inactive	inactive	inactive	inactive	1.36 (inactive)	1.44	0.891						
CC(C)(O)[C@H]1CC[C@@](C)([C@H]2[C@@H](O)C[C@@]3(C)[C@@H]4C[C@H](O[C@@H]5O[C@H](CO)[C@@H](O)[C@H](O)[C@H]5O)[C@H]5C(C)(C)[C@@H](O[C@@H]6OC[C@@H](O)[C@H](O)[C@H]6O)CC[C@@]56C[C@@]46CC[C@]23C)O1	inactive	inactive	inactive	inactive	inactive	-0.0384 (inactive)	1.82	1.68						
O=C([O-])C[O-].[Pt+2]	inactive	inactive	inactive	inactive	inactive	1.62 (inactive)	1.67	1.5						
Nc1nccc(-c2c(-c3ccc(F)cc3)ncn2C2CCN(Cc3ccon3)CC2)n1	inactive	7420 nM (active)	7420 nM (active)	inactive	inactive	0.042 (inactive)	0.6	0.374						
COc1nc(N)nc2c1ncn2C1OC(CO)C(O)C1O (stereo unspecified)	inactive	5250 nM (active)	4680 nM (active)	inactive	inactive	-0.613 (inactive)	-0.445	-0.286						
NCC(=O)Nc1cncc(-c2nn3c(=O)cc(N4CCNCC4)nc3s2)c1	inactive	inactive	inactive	inactive	inactive	0.673 (inactive)	0.487	1.13						
Cc1ccc(NS(=O)(=O)c2cccc(C#N)c2)c2[nH]cc(C#N)c12	inactive	372 nM (active)	417 nM (active)	inactive	inactive	-0.908 (inactive)	-1.02	-1.95						
COc1cc([C@@H]2c3cc4c(cc3[C@@H](O[C@@H]3O[C@@H]5CO[C@@H](c6cccs6)O[C@H]5[C@H](O)[C@H]3O)[C@H]3COC(=O)[C@H]23)OCO4)cc(OC)c1O	inactive	33.2 nM (active)	23.5 nM (active)	inactive	inactive		-1.88	-2.18						87.1 nM (active)
O=C1CC(c2c[nH]c3ccc(F)cc23)C(=O)N1 (stereo unspecified)	inactive	inactive	inactive	inactive	inactive	0.488 (inactive)	0.554	0.655						
C/C(=N\NC(=S)N1CCC1)c1ccccn1	inactive	10.5 nM (active)	9.3 nM (active)	inactive	inactive	-0.969 (inactive)	-1.12	-1.07						
CC1(C)C(N(O)C(=O)Nc2ccc(Cl)cc2)N(c2ccc(Cl)cc2)C(=O)N1CC(=O)N/N=C/C=C/c1ccc([N+](=O)[O-])o1 (stereo unspecified)	14700 nM (active)	7420 nM (active)	8330 nM (active)	inactive	14300 nM (active)	1.66 (inactive)	1.13	1.09						
COc1ccc2[nH]c(C(=O)N3CCC(CC(C)(C)O)CC3)cc2c1	inactive	inactive	inactive	inactive	inactive	0.0283 (inactive)	0.0965	0.395						
Nc1nc(OC(c2ccc(-c3cccc(F)c3)cc2)C(F)(F)F)cc(-c2ccc(C[C@@H](N)C(=O)O)cc2)n1 (stereo partly specified)	inactive	18600 nM (active)	20900 nM (active)	inactive	inactive	1.03 (inactive)	1.4	1.67						
CC1(C)S[C@H]2[C@H](NC(=O)[C@@H](N)c3ccc(O)cc3)C(=O)N2[C@H]1C(=O)O	inactive	inactive	inactive	inactive	inactive	-0.122 (inactive)	0.11	0.161						
CCN(C(=O)c1ccccc1OC)c1cc2c(cc1N1CCNC[C@H]1C)n(C)c(=O)n2C	inactive	inactive	inactive	inactive	inactive	-0.888 (inactive)	-0.889	-0.903						
